Assay [1] has as its target Serine/threonine-protein kinase PAK 4 (Homo sapiens) (UniProt O96013). As to conditions: at 1 µM.
For assay [2] the target is unchanged. As to conditions: at 10 µM.
Assay [3] has as its target Serine/threonine-protein kinase PAK 5 (Homo sapiens) (UniProt Q9P286). As to conditions: at 1 µM.
Assay [4] has the same target. Particulars: at 10 µM.
In assay [5] the target is Serine/threonine-protein kinase PAK 6 (Homo sapiens) (UniProt Q9NQU5). Particulars: at 1 µM.
The target is the same in assay [6]. Particulars: at 10 µM.
Assay [7] has as its target PAS domain-containing serine/threonine-protein kinase (Homo sapiens) (UniProt Q96RG2). As to conditions: at 10 µM.
The target in assay [8] is Activated CDC42 kinase 1 (Homo sapiens) (UniProt Q07912). Particulars: at 1 µM.
Assay [9] shares this target. As to conditions: at 10 µM.
For assay [10], the target named is ALK tyrosine kinase receptor (Homo sapiens) (UniProt Q9UM73). As to conditions: at 1 µM.
The target is the same in assay [11]. Particulars: at 10 µM.
The target of assay [12] is T1, Activin receptor type-1B (Homo sapiens) (UniProt P36896).
T1 sequence (whole entry): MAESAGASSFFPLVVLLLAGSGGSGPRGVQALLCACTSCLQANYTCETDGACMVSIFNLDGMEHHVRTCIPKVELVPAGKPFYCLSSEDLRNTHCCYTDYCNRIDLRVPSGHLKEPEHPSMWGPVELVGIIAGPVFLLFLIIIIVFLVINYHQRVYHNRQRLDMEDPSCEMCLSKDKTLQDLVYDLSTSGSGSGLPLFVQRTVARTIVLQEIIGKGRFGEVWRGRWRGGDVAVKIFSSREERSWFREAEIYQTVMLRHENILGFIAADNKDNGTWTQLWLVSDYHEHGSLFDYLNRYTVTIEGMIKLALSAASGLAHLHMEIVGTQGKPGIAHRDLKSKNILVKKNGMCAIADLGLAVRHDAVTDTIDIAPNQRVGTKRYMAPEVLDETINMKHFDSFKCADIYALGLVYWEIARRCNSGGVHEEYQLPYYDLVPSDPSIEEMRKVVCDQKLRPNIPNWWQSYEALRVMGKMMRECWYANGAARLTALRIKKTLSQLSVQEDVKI
As to conditions: at 1 µM.

Assay [13] concerns the target T1, Activin receptor type-1B (Homo sapiens). As to conditions: at 10 µM.
The target in assay [14] is T2, AMP-activated protein kinase (AMPK) alpha-1/beta-1/gamma-1 (Homo sapiens) (UniProt P54619+Q9Y478+Q13131). As to conditions: at 1 µM.
The target of assay [15] is T2, AMP-activated protein kinase (AMPK) alpha-1/beta-1/gamma-1 (Homo sapiens). Particulars: at 10 µM.
The target of assay [16] is T3, AMP-activated protein kinase, AMPK (Homo sapiens) (UniProt P54646+O43741+P54619+Q9UGJ0+Q9Y478+Q13131+Q9UGI9). Particulars: at 1 µM.
In assay [17] the target is T3, AMP-activated protein kinase, AMPK (Homo sapiens). Particulars: at 10 µM.
Assay [18] addresses T4, NUAK family SNF1-like kinase 1 (Homo sapiens) (UniProt O60285).
T4 sequence (whole entry): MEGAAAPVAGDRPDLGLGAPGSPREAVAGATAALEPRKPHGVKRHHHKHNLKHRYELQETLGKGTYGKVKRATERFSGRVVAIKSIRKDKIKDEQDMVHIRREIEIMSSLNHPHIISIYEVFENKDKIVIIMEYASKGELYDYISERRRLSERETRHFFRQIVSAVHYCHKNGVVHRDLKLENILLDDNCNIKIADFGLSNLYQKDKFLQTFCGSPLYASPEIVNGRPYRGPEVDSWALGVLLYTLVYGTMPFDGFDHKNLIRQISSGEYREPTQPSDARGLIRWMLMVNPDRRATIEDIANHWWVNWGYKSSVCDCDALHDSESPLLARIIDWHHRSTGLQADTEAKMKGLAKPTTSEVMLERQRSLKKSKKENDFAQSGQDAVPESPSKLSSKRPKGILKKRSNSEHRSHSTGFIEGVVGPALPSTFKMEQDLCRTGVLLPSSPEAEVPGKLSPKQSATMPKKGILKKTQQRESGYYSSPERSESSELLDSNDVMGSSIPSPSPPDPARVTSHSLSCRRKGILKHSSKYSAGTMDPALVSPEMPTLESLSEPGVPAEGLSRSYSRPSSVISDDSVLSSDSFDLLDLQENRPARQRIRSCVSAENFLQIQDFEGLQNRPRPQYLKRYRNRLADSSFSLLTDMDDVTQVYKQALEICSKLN
Particulars: at 1 µM.

The target of assay [19] is T4, NUAK family SNF1-like kinase 1 (Homo sapiens). Particulars: at 10 µM.
Assay [20] deals with T5, Mitogen-activated protein kinase kinase kinase 5 (Homo sapiens) (UniProt Q99683).
T5 sequence (whole entry): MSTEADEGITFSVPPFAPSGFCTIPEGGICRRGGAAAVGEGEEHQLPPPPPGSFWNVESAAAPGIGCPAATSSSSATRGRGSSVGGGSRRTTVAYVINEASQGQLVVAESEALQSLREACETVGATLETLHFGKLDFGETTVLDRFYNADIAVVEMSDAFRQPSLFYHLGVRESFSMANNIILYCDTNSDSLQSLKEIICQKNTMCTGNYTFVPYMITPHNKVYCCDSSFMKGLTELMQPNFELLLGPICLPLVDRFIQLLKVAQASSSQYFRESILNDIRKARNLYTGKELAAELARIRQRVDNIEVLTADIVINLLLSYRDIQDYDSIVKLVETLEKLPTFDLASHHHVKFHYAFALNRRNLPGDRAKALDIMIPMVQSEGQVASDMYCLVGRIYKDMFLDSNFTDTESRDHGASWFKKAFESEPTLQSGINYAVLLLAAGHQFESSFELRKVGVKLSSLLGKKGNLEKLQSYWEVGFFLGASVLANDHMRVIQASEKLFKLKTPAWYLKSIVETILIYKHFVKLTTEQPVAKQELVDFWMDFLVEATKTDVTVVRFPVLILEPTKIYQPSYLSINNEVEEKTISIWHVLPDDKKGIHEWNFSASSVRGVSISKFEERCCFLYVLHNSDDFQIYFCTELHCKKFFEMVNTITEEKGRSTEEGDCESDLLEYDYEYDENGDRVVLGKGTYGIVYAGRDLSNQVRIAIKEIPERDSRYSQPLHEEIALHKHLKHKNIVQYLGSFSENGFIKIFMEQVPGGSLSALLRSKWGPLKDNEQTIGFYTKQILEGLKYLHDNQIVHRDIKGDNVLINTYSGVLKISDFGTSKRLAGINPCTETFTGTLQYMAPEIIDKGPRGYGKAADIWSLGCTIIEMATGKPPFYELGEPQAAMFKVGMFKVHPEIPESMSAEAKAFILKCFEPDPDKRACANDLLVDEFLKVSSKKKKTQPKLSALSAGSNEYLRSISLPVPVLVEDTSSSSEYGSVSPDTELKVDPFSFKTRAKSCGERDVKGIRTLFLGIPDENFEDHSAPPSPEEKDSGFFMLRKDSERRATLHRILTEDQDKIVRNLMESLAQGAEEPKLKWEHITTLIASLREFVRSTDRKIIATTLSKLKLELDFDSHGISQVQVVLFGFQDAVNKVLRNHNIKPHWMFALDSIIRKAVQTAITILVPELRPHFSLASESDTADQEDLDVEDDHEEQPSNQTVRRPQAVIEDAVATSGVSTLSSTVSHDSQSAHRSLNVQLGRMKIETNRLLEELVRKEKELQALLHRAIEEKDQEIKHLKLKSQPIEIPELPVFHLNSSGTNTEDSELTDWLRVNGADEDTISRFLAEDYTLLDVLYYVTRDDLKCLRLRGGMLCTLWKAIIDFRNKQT
Particulars: at 1 µM.

The results in this text go back to ChEMBL document CHEMBL2218924, “A broad activity screen in support of a chemogenomic map for kinase signalling research and drug discovery” (Biochem J, 2013).

T2 sequence (P54619 whole entry): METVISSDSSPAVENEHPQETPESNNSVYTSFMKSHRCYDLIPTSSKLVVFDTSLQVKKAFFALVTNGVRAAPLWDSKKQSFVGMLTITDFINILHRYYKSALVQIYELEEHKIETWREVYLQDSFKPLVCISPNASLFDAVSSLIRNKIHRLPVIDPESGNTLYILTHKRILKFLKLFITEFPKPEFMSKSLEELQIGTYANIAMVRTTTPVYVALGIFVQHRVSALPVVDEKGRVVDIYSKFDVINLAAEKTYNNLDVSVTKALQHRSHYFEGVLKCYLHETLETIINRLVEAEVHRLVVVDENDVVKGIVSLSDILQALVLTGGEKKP
T2 sequence (Q13131 whole entry partner): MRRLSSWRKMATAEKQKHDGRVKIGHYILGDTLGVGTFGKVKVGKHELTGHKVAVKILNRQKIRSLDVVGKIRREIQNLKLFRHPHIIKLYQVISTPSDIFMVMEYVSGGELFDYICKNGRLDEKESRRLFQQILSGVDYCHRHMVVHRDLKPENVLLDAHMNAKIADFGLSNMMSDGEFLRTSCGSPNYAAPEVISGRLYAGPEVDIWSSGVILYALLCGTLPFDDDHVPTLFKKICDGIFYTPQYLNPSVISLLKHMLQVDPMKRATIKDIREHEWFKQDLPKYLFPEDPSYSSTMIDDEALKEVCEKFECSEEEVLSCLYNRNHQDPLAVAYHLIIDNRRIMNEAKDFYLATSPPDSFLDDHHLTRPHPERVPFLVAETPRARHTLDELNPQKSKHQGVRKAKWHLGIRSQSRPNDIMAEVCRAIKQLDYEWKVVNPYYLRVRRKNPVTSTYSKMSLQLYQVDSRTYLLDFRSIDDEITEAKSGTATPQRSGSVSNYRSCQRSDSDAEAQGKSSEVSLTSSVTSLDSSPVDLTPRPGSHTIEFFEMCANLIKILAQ
T2 sequence (Q9Y478 2-270 partner limits assumed): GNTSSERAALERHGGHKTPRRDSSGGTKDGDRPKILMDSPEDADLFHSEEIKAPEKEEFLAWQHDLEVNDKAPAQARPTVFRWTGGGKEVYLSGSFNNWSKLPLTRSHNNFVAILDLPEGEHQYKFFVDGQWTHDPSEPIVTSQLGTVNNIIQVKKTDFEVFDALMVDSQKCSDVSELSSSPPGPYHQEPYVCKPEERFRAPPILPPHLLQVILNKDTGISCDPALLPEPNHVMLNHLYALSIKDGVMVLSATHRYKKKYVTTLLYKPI
Sequence of PAS domain-containing serine/threonine-protein kinase (Homo sapiens) (Q96RG2 whole entry, the tested form may be a part): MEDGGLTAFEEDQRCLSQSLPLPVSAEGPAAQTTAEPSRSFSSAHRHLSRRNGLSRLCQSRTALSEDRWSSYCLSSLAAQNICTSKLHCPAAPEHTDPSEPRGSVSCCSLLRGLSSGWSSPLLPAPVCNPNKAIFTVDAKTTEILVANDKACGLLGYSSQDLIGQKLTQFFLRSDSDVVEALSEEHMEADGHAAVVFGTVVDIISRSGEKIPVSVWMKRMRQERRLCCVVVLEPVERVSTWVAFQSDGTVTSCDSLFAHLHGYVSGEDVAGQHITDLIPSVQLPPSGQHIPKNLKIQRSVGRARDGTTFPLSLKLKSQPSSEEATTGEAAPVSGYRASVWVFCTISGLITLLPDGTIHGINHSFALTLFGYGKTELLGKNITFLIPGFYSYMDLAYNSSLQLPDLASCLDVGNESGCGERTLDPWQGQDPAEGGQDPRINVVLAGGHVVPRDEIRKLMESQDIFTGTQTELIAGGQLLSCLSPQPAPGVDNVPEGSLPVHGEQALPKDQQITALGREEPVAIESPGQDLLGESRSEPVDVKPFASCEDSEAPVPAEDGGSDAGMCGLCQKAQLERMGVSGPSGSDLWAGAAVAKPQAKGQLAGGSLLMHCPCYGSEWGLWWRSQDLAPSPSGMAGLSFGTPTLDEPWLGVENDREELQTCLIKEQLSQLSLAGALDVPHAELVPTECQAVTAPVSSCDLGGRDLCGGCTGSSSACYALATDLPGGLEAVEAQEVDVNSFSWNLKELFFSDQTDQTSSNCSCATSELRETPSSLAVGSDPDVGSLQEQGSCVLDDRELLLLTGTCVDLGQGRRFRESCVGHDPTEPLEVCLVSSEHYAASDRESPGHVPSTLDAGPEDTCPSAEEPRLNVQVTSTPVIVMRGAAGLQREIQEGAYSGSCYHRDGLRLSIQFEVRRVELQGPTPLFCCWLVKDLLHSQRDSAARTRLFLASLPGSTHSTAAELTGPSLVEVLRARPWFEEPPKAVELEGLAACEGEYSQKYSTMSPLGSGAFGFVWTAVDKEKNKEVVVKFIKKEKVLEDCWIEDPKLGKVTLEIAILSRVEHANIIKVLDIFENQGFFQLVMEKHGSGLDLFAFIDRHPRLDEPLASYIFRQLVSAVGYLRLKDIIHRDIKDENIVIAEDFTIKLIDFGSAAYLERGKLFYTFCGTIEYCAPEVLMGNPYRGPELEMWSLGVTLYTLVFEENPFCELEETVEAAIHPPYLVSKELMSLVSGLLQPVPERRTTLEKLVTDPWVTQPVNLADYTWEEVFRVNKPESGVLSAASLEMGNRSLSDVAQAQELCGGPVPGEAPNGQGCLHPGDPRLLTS
Sequence of Serine/threonine-protein kinase PAK 4 (Homo sapiens) (O96013 whole entry, looked up): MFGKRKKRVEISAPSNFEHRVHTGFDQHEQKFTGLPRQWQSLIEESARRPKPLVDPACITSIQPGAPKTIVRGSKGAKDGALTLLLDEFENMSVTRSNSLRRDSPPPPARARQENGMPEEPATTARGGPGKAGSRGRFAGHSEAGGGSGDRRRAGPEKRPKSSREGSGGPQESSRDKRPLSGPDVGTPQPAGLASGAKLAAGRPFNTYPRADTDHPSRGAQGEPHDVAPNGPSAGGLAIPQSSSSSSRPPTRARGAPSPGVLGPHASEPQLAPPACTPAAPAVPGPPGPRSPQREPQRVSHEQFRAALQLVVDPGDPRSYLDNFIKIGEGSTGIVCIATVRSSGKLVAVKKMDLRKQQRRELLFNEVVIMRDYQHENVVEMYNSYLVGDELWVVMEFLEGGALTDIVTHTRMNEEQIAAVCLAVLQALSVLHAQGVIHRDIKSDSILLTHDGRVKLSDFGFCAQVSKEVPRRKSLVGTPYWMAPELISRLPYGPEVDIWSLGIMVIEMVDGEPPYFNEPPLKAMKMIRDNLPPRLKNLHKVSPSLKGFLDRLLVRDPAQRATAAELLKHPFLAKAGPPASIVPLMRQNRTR
Sequence of Serine/threonine-protein kinase PAK 5 (Homo sapiens) (Q9P286 whole entry, looked up): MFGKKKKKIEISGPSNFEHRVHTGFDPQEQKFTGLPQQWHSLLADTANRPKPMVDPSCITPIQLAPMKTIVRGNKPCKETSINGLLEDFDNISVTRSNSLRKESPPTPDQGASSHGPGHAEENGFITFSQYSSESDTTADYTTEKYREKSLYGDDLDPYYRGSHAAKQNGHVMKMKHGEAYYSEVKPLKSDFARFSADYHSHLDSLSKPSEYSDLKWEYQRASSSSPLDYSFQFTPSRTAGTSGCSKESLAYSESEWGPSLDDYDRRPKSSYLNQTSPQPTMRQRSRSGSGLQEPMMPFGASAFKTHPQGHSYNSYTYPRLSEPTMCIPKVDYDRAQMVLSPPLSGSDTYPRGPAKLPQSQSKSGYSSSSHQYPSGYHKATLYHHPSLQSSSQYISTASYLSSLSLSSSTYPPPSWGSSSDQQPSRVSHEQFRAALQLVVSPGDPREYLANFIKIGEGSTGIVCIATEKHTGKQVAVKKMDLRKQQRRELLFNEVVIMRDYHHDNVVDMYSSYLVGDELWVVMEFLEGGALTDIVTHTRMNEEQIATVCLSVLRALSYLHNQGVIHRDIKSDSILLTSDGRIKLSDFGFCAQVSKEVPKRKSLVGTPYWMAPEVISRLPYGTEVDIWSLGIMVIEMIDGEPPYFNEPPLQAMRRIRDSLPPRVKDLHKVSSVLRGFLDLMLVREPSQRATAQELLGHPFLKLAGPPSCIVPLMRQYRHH
Sequence of Activated CDC42 kinase 1 (Homo sapiens) (Q07912 whole entry, looked up): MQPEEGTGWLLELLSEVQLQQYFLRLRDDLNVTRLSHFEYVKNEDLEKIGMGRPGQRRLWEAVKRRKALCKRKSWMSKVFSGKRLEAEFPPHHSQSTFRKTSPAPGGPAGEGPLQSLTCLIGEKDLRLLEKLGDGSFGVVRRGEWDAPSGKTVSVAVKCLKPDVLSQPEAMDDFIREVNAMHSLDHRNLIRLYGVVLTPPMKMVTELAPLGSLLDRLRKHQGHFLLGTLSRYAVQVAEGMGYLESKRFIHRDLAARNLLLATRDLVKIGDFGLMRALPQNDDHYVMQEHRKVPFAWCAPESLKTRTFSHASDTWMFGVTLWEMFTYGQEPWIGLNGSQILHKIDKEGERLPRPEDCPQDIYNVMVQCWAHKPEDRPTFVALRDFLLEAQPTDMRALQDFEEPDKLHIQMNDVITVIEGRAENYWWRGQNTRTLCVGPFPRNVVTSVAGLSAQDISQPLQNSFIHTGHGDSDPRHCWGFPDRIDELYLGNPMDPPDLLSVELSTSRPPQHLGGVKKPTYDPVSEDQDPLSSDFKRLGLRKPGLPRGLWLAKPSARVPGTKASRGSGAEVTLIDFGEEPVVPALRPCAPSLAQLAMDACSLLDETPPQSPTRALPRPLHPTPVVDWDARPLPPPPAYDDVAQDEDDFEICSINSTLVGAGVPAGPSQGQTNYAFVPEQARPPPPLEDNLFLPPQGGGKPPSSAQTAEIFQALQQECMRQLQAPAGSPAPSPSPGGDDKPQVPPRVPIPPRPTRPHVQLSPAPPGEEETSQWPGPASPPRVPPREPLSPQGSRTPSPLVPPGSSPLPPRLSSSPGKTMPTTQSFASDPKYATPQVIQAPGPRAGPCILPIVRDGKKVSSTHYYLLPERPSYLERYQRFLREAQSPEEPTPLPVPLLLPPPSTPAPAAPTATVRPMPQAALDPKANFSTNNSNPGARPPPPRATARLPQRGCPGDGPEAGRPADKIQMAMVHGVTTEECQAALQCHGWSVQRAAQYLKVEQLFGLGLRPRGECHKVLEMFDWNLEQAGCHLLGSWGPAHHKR

With `CC#CC(=O)Nc1cc2c(Nc3ccc(F)c(Cl)c3)ncnc2cn1`, the residual activity in assay [1] was found to be 99%; in assay [2] it was 91%; in assay [3], 104%; in assay [4], 107%; in [5], 102%; in assay [6], 96%. Moreover, the residual activity is 99% in [7]; 86% in [8]; 71% in [9]; 81% in assay [10]; 81% in assay [11]; 137% in assay [12]. Besides, the residual activity in assay [13] came to 99%; in assay [14] it was 99%; in [15] it was 84%; in assay [16], 79%; in assay [17] it was 74%; in [18], 95%. For the same molecule, the residual activity came to 86% in assay [19] and 104% in assay [20].
On to `Nc1nc(Nc2ccc(S(N)(=O)=O)cc2)nn1C(=S)Nc1c(F)cccc1F`, for which the residual activity in assay [1] was found to be 6%; in assay [2] it was 0%; in assay [3], 9%; in assay [4], 1%; in [5] it was 14%; in [6] it was 4%. The residual activity in [7] worked out at 89%; in [8], 9%; in assay [9], 0%; in assay [10], 16%; in assay [11], 1%; in assay [12], 7%. The residual activity in [13] is -4%; in assay [14], -2%; in [15], -1%; in [16], -3%; in assay [17] it was 0%; in assay [18], 1%. In addition, the residual activity in [19] is 0%; in assay [20] it was 1%.
As for `c1ccc(-c2n[nH]cc2-c2ccnc3ccccc23)nc1`, the residual activity in [1] is 98%; in assay [2] it was 90%; in [3] it was 92%; in [4] it was 104%; in [7], 82%; in assay [8] it was 77%. Moreover, the residual activity in [9] was 50%; in assay [10] it was 85%; in [11], 105%; in assay [12] it was -3%; in assay [13] it was -4%; in [14], 86%. Moreover, the residual activity in assay [15] is 76%; in assay [16], 101%; in assay [17], 81%; in assay [18], 99%; in assay [19], 90%; in assay [20], 98%.
Regarding `CO[C@H]1C[C@@H]2CC[C@@H](C)[C@@](O)(O2)C(=O)C(=O)N2CCCC[C@H]2C(=O)O[C@H]([C@H](C)C[C@@H]2CC[C@@H](O)[C@H](OC)C2)CC(=O)[C@H](C)/C=C(\C)[C@@H](O)[C@@H](OC)C(=O)[C@H](C)C[C@H](C)/C=C/C=C/C=C/1C`, the residual activity in assay [1] was determined as 89%; in assay [2], 88%; in assay [3], 97%; in assay [4], 109%; in assay [5], 106%; in assay [6] it was 136%. In addition, the residual activity in [8] worked out at 82%; in assay [9], 63%; in [10], 82%; in assay [11] it was 32%; in assay [12], 115%; in assay [13], 110%. Moreover, the residual activity in assay [14] stood at 79%; in assay [16], 93%; in assay [17], 107%; in [18], 99%; in assay [19] it was 96%; in assay [20], 85%.
Consider `Cc1cccc(-c2[nH]c(C(C)(C)C)nc2-c2ccc3c(c2)OCO3)n1`, for which the residual activity is 97% in assay [1]; 88% in assay [2]; 87% in [3]; 102% in assay [4]; 90% in assay [8]; 67% in [9]. In addition, the residual activity was 82% in assay [10]; 102% in [11]; 1% in assay [12]; -6% in assay [13]; 102% in assay [14]; 83% in [15]. The residual activity in assay [16] is 106%; in assay [17], 78%; in assay [18], 102%; in assay [19], 88%; in assay [20], 83%.
As to `COc1ccc(S(=O)(=O)N(CCO)c2ccccc2CN(C)C/C=C/c2ccc(Cl)cc2)cc1`, the residual activity amounted to 94% in assay [1]; 93% in [2]; 100% in [3]; 77% in [4]; 105% in [5]; 64% in [6]. Further, the residual activity was found to be 87% in assay [7]; 68% in [8]; 60% in [9]; 68% in assay [10]; 59% in assay [11]; 96% in [12]. In addition, the residual activity in [13] turned out to be 102%; in assay [14], 104%; in assay [15] it was 76%; in [16] it was 99%; in assay [17] it was 74%; in assay [18] it was 100%. In addition, the results for the residual activity in [19] and in assay [20] were 75% and 94%, respectively.
`Cc1nc2cc3nc(-c4cccs4)cnc3cc2n1C`: the residual activity in assay [1] is 95%; in assay [2], 101%; in assay [3], 106%; in assay [4], 105%; in assay [5] it was 111%; in assay [6] it was 102%. For the same molecule, the residual activity in [7] was found to be 86%; in assay [8], 107%; in [9] it was 74%; in assay [10], 93%; in assay [11], 112%; in assay [12], 123%. Further, the residual activity in assay [13] is 88%; in [14], 116%; in assay [15] it was 83%; in assay [16] it was 118%; in assay [17] it was 85%; in [18], 116%. In addition, the residual activity in assay [19] came to 78%; in assay [20] it was 109%.
